# PubChem BioAssay (NCATS)
# Records with an inconclusive call do not appear. The source made the active and inactive calls. Calls come from the whole dose curve; as a rule, active = well fitted cell-killing curve with a large enough effect; inconclusive = small, poorly fitted or top-dose-only effect, or effect the other way; inactive = no such curve, though single readings can be large or run the other way.
# Assay: Quantitative High-Throughput drug screen in 47 multiple myeloma cell lines against the NCATS MIPE library collection: KMS34_JCRB cell viability assay (AID 1918985); note: nearly all actives have a fitted effect of over 40% in size
# Settings: KMS34 myeloma viability, CellTiter-Glo ATP luminescence, 48 h; series mostly up to 45.8 µM
# Method in brief: (§1)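 Viability after 48 h drug exposure was measured as ATP-dependent luminescence. Cells, 500 per well, sat at 37 °C under 5% CO2; DMSO wells set 100%, media-only wells 0%.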
# Potency is the fitted concentration of half-maximal effect.
row,SMILES,Potency
1,COc1cccc2c1C(=O)c1c(O)c3c(c(O)c1C2=O)C[C@@](O)(C(=O)CO)C[C@@H]3O[C@H]1C[C@H](N)[C@H](OC2CCCCO2)[C@H](C)O1 (stereo partly specified),2640 nM (active)
2,Nc1cccc2c1C(=O)N(C1CCC(=O)NC1=O)C2=O (stereo unspecified),2.1 nM (active)
3,O=c1ccn([C@@H]2O[C@H](CO)[C@H](O)[C@@H]2F)c(=O)[nH]1,inactive
4,Cn1cc(CNCC2CCN(c3ncc(C(=O)NO)cn3)CC2)c2ccccc21,18.7 nM (active)
5,CC(=O)NCC(=O)N1[C@H]2CC[C@H]1c1cc(Nc3ncc(C(F)(F)F)c(NC4CCC4)n3)ccc12,833 nM (active)
6,CC(C)N(CC[C@H](c1ccccc1)c1cc(CO)ccc1O)C(C)C,inactive

# Assay: Quantitative High-Throughput drug screen in 47 multiple myeloma cell lines against the NCATS MIPE library collection: OCIMY7_PLB cell viability assay (AID 1918987); note: nearly all actives have a fitted effect of over 65% in size
# Settings: OCI-MY7 myeloma viability, CellTiter-Glo ATP, 48 h; viability (% of DMSO): at 45.8 µM (top of the series)
# Method in brief: as §1
row,SMILES,Potency
1,COc1cccc2c1C(=O)c1c(O)c3c(c(O)c1C2=O)C[C@@](O)(C(C)=O)C[C@H]3O[C@H]1C[C@H](N)[C@H](O)[C@H](C)O1,418 nM (active)
2,CC[C@H]1OC(=O)[C@H](C)[C@@H](O[C@H]2C[C@@](C)(OC)[C@@H](O)[C@H](C)O2)[C@H](C)[C@@H](O[C@@H]2O[C@H](C)C[C@H](N(C)C)[C@@H]2O)[C@](C)(OC)C[C@@H](C)C(=O)[C@H](C)[C@@H](O)[C@]1(C)O,inactive
3,COc1cc2c(Nc3ccc(Cl)c(Cl)c3F)ncnc2cc1OCC1C[C@@H]2CN(C)C[C@H]2C1,209 nM (active)
4,CC1=C(C(=O)Nc2cc3cn[nH]c3cc2F)C(c2ccc(Cl)cc2F)N=C(c2ccnc(Cl)c2)N1 (stereo unspecified),5900 nM (active)

# Assay: Quantitative High-Throughput drug screen in 47 multiple myeloma cell lines against the NCATS MIPE library collection: OCIMY5_PLB cell viability assay (AID 1918988); note: nearly all actives have a fitted effect of over 65% in size
# Settings: OCI-MY5 myeloma viability, ATP luminescence, 48 h; series mostly up to 45.8 µM
# Method in brief: as §1
row,SMILES,Potency
1,COc1ccc(C=Cc2cc(OC)c(OC)c(OC)c2)cc1NC(=O)[C@H](N)CO,0.0026 µM (active)
2,CCN(CC)Cc1ccc2cc(COC(=O)Nc3ccc(C(=O)NO)cc3)ccc2c1,0.372 µM (active)
3,CC(=O)OCC(=O)[C@@]1(O)CC[C@H]2[C@@H]3CCC4=CC(=O)CC[C@]4(C)[C@@H]3C(=O)C[C@@]21C,inactive
4,COc1ccc2c(c1OC)C(=O)OC2[C@H]1c2c(cc3c(c2OC)OCO3)CCN1C (stereo partly specified),0.0235 µM (active)
5,COc1cccc2c1C(=O)c1c(O)c3c(c(O)c1C2=O)C[C@@](O)(C(C)=O)C[C@H]3O[C@H]1C[C@H](N)[C@H](O)[C@H](C)O1,0.0469 µM (active)
6,CCOC(=O)N1CCN([N+]([O-])=NOc2ccc([N+](=O)[O-])cc2C#N)CC1,0.833 µM (active)
7,CN[C@H]1[C@@H](O)[C@@H]2O[C@@H]3O[C@H](C)CC(=O)[C@]3(O)O[C@@H]2[C@@H](NC)[C@H]1O,1.18 µM (active)
8,COc1ccc(S(=O)(=O)Nc2cccnc2Nc2ccc(O)cc2)cc1,0.0372 µM (active)
9,CCCCCCCCc1ccc(CCC(N)(CO)CO)cc1,14.8 µM (active)
10,C[C@H](CCC(=O)O)[C@H]1CCC2C3C[C@H](O)[C@@H]4C[C@H](O)CC[C@]4(C)C3CC[C@@]21C (stereo partly specified),inactive
11,Oc1cc(-c2nc(-c3ccccc3)[nH]c2-c2ccncc2)ccc1Cl,18.7 µM (active)
12,NC[C@H]1O[C@H](O[C@H]2[C@@H](O)[C@@H](O[C@H]3O[C@H](CO)[C@@H](O)[C@H](N)[C@@H]3O)[C@H](N)C[C@@H]2N)[C@H](N)C[C@H]1O,inactive
13,COc1cc2c(Nc3ccc(Cl)c(Cl)c3F)ncnc2cc1OCC1C[C@@H]2CN(C)C[C@H]2C1,1.87 µM (active)
14,COC(=O)[C@H](CCCN=C(N)N)NS(=O)(=O)c1ccc(C)cc1,inactive
15,CCOC(=O)[C@H](CCc1ccccc1)N[C@@H](C)C(=O)N1[C@@H](C(=O)O)C[C@H]2CCC[C@@H]21,14.8 µM (active)
16,Oc1ccc(-c2ccc(-c3cc(Nc4cccc(CNC5CC5)c4)n[nH]3)cc2)c(O)c1,1.48 µM (active)
17,C=CCNC1=C2C[C@@H](C)C[C@H](OC)[C@@H](O)[C@@H](C)C=C(C)[C@H](OC(N)=O)[C@@H](OC)C=CC=C(C)C(=O)NC(=CC1=O)C2=O,0.526 µM (active)
18,CC(C)(O)Cn1c(NC(=O)c2ccc(-c3cn[nH]c3)s2)nc2cc(CN3CCOCC3)ccc21,1.32 µM (active)
19,COc1cc(OC)cc(-c2ccc3ncc4ccc(=O)n(-c5ccc(N6CCNCC6)c(C(F)(F)F)c5)c4c3c2)c1,1.32 µM (active)
20,CC1=C(C(=O)Nc2cc3cn[nH]c3cc2F)C(c2ccc(Cl)cc2F)N=C(c2ccnc(Cl)c2)N1 (stereo unspecified),16.6 µM (active)
21,CN(C)CCN1C(=O)c2cccc3cc(N)cc(c23)C1=O,23.5 µM (active)
